# Values joined by “and” are separate entries in the source; they are usually repeats but may differ in a detail not shown here. Identical values can stand only once. Inconclusive results are not listed. Some structures have more than one record in an assay (separate samples or runs), and their calls can disagree. Active and inactive are the calls of the source. The calls were made as follows: active = hit-call score of the fitted dose curve at least 0.9, where 1 is the maximum; inconclusive = response in the unintended direction; inactive = score below 0.9.
# Experiments:
# [1] = molecular target: human Esterase Plasma (ES), BCHE (gene 590) (UniProt P06276); assay: NVS_ENZ_hES: NovaScreen (NVS) Enzymatic Assay for human Esterase Plasma (ES) (AID 2283157)
# In short: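 Cell-free enzyme assay using esterase extracted from human plasma; colorimetric absorbance read 0.25 hour after dosing. Single-concentration duplicate screen at 25 uM, then concentration-response up to 50 uM; loss of signal scored against DMSO baseline.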
# [2] = molecular target: human Ephrin type-A Receptor 1 (EphA1), EPHA1 (gene 2041) (UniProt P21709); assay: NVS_ENZ_hEphA1: NovaScreen (NVS) Enzymatic Assay for human Ephrin type-A Receptor 1 (EphA1) (AID 2283158);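 also: activity is signal loss versus DMSO meaning EphA1 kinase inhibition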
# In short: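 Biochemical kinase assay run cell-free; 1 h incubation; readout is fluorescence with mobility-shift separation of product. Concentration-response up to 50 uM for actives from a 25 uM screen.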
# [3] = molecular target: human FYN Proto-Oncogene, Src family Tyrosine Kinase (Fyn), FYN (gene 2534) (UniProt P06241); assay: NVS_ENZ_hFyn: NovaScreen (NVS) Enzymatic Assay for human FYN Proto-Oncogene, Src family Tyrosine Kinase (Fyn) (AID 2283161)
# In short: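 Recombinant enzyme with fluorescent substrate, product separated by electrophoretic mobility shift; read 1 h after dosing. Duplicate 25 uM single-point screen, actives retested in concentration series; loss of signal vs DMSO.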
# [4] = molecular target: Glycogen synthase kinase-3 beta (Homo sapiens) (UniProt P49841); assay: NVS_ENZ_hGSK3b: NovaScreen (NVS) Enzymatic Assay for human Glycogen Synthase Kinase-3 beta (GSK3b) (AID 2283165)
# Method: (§1) NVS_ENZ_hGSK3b is a biochemical, single-readout assay that uses extracted gene-proteins in a cell-free assay. Measurements were taken 1 hour after chemical dosing in a 384-well plate.NVS_ENZ_hGSK3b is one of one assay component(s) measured or calculated from the NVS_ENZ_hGSK3b assay. It is designed to make measurements of enzyme activity, a form of enzyme reporter, as detected with fluorescence intensity signals by Fluorescence and electrophoretic mobility shift technology.Data from the assay component NVS_ENZ_hGSK3b was analyzed into 1 assay endpoint. This assay endpoint, NVS_ENZ_hGSK3b, was analyzed in the positive analysis fitting direction relative to DMSO as the negative control and baseline of activity. Using a type of enzyme reporter, loss-of-signal activity can be used to understand changes in the enzymatic activity as they relate to the gene GSK3B. Furthermore, this assay endpoint can be referred to as a primary readout, because this assay has produced multiple assay endpoints where this one serves a enzymatic activity function. To generalize the intended target to other relatable targets, this assay endpoint is annotated to the kinase intended target family, where the subfamily is serine/threonine kinase.
# (§2) Binding assays used specific radioligands (tritiated, iodinated) with non-radioactive competitive displacement ligands in agonist or antagonist protocols (as indicated) and various reference compounds and inhibitors to titrate specific binding to receptors and transporters. Most enzyme assays (CYPs, kinases, phosphatases, proteases, HDACs) used recombinant protein and specific substrates (fluorescence mostly, some colorimetric and radioactive) and inhibitors, followed by a biochemical separation of substrate and product. All assays for the biochemical HTS were initially run in duplicate at a single concentration (10 uM for CYP450 assays and 25 uM for all others). Assay-chemical combinations meeting a pre-defined threshold (e.g., 30% inhibition and other criteria defined below) were then run in singleton concentration-response format with maximum concentration of 20 uM for CYPs and 50 uM for all others. Each assay was run with positive and negative controls, and concurrent controls on every plate. The follow-up (secondary) screen tested active chemical-pairs in concentration series, as well as a few additional assays not tested in the primary screen, some selected negative inactives, and several cases re-run in the concentration series for confirmatory purposes.
# [5] = molecular target: human Fibroblast Growth Factor Receptor 1 (FGFR1), FGFR1 (gene 2260) (UniProt P11362); assay: NVS_ENZ_hFGFR1: NovaScreen (NVS) Enzymatic Assay for human Fibroblast Growth Factor Receptor 1 (FGFR1) (AID 2283159)
# Method: as §1, with “NVS_ENZ_hFGFR1” for “NVS_ENZ_hGSK3b”, “plate.NVS_ENZ_hFGFR1” for “plate.NVS_ENZ_hGSK3b”, “NVS_ENZ_hFGFR1,” for “NVS_ENZ_hGSK3b,”, “FGFR1.” for “GSK3B.”, “receptor tyrosine” for “serine/threonine”
# as §2, with “Assay-chemical combinations meeting a pre-defined threshold (e.g., 30% inhibition and other criteria defined below) were then run in singleton concentration-response format with maximum concentration of 20 uM for CYPs and 50 uM for all others.” left out
# [6] = molecular target: Histone deacetylase 3 (Homo sapiens) (UniProt O15379); assay: NVS_ENZ_hHDAC3: NovaScreen (NVS) Enzymatic Assay for human Histone Deacetylase 3 (HDAC3) (AID 2283163)
# In short: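 Recombinant human HDAC3 with fluorescent substrate, 1 h after dosing; product separated from substrate by electrophoretic mobility shift and read by fluorescence. Primary screen at 25 uM in duplicate; actives (e.g. ≥30% inhibition) retested in concentration-response up to 50 uM.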
# [7] = molecular target: Protein deacetylase HDAC6 (Homo sapiens) (UniProt Q9UBN7); assay: NVS_ENZ_hHDAC6: NovaScreen (NVS) Enzymatic Assay for human Histone Deacetylase 6 (HDAC6) (AID 2283164)
# Method: as §1, with “NVS_ENZ_hHDAC6” for “NVS_ENZ_hGSK3b”, “plate.NVS_ENZ_hHDAC6” for “plate.NVS_ENZ_hGSK3b”, “NVS_ENZ_hHDAC6,” for “NVS_ENZ_hGSK3b,”, “HDAC6.” for “GSK3B.”, “hydrolase” for “kinase”, “histone deacetylase.” for “serine/threonine kinase.”
# Binding assays used specific radioligands (tritiated, iodinated) with non-radioactive competitive displacement ligands in agonist or antagonist protocols (as indicated) and various reference compounds and inhibitors to titrate specific binding to receptors and transporters. Most enzyme assays (CYPs, kinases, phosphatases, proteases, HDACs) used recombinant protein and specific substrates (fluorescence mostly, some colorimetric and radioactive) and inhibitors, followed by a biochemical separation of substrate and product. All assays for the biochemical HTS were initially run in duplicate at a single concentration (10 uM for CYP450 assays and 25 uM for all others). […]
# [8] = molecular target: human IkappaB Kinase alpha (IKKa), CHUK (gene 1147) (UniProt O15111); assay: NVS_ENZ_hIKKa: NovaScreen (NVS) Enzymatic Assay for human IkappaB Kinase alpha (IKKa) (AID 2283167)
# In short: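 Cell-free recombinant human IKKa with fluorescent substrate, product separated by electrophoretic mobility shift; read 1 hour after dosing. Primary screen duplicate at 25 uM, actives then concentration-response up to 50 uM; loss of signal relative to DMSO.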
# [9] = molecular target: human Ephrin type-B Receptor 2 (EphB2), EPHB2 (gene 2048) (UniProt P29323); assay: NVS_ENZ_hEphB2: NovaScreen (NVS) Enzymatic Assay for human Ephrin type-B Receptor 2 (EphB2) (AID 2283156)
# In short: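 Recombinant kinase with fluorescent substrate, product separated by electrophoretic mobility shift, read 1 h after dosing. Duplicate 25 uM screen, then singleton concentration-response to 50 uM max; loss of signal versus DMSO.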
# [10] = molecular target: human Janus Kinase 2 (Jak2), JAK2 (gene 3717) (UniProt O60674); assay: NVS_ENZ_hJak2: NovaScreen (NVS) Enzymatic Assay for human Janus Kinase 2 (Jak2) (AID 2283169)
# In short: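 Cell-free recombinant human JAK2 enzyme activity assay, fluorescence/electrophoretic mobility shift read 1 h after dosing. Screened in duplicate at 25 uM, then concentration-response up to 50 uM; activity as signal loss relative to DMSO.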
# Sequence of human Ephrin type-A Receptor 1 (EphA1), EPHA1 (gene 2041) (P21709 whole entry, looked up): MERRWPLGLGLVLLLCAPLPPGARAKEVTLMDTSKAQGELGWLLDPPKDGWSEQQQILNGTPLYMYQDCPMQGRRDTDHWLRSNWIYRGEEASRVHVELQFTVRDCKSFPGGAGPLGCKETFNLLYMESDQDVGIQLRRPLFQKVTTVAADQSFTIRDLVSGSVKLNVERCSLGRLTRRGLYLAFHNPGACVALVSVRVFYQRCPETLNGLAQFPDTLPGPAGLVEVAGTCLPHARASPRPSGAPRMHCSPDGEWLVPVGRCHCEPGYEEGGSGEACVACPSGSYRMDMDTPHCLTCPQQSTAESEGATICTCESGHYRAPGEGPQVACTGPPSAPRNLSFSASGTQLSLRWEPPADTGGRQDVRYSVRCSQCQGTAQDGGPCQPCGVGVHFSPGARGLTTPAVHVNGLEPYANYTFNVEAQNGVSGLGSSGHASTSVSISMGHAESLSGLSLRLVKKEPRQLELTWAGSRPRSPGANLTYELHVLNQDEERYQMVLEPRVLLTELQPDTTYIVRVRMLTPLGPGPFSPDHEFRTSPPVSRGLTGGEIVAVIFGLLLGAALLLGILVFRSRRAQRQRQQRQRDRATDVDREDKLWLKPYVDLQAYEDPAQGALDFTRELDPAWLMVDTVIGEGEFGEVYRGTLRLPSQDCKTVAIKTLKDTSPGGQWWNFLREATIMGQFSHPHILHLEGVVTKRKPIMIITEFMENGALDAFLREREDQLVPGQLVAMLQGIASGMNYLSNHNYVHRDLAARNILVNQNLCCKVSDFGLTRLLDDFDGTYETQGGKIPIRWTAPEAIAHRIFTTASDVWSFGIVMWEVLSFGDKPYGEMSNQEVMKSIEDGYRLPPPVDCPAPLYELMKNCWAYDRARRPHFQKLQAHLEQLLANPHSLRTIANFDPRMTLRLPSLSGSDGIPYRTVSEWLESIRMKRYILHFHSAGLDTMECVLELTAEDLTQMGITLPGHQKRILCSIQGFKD
# Sequence of Protein deacetylase HDAC6 (Homo sapiens) (Q9UBN7 whole entry, looked up): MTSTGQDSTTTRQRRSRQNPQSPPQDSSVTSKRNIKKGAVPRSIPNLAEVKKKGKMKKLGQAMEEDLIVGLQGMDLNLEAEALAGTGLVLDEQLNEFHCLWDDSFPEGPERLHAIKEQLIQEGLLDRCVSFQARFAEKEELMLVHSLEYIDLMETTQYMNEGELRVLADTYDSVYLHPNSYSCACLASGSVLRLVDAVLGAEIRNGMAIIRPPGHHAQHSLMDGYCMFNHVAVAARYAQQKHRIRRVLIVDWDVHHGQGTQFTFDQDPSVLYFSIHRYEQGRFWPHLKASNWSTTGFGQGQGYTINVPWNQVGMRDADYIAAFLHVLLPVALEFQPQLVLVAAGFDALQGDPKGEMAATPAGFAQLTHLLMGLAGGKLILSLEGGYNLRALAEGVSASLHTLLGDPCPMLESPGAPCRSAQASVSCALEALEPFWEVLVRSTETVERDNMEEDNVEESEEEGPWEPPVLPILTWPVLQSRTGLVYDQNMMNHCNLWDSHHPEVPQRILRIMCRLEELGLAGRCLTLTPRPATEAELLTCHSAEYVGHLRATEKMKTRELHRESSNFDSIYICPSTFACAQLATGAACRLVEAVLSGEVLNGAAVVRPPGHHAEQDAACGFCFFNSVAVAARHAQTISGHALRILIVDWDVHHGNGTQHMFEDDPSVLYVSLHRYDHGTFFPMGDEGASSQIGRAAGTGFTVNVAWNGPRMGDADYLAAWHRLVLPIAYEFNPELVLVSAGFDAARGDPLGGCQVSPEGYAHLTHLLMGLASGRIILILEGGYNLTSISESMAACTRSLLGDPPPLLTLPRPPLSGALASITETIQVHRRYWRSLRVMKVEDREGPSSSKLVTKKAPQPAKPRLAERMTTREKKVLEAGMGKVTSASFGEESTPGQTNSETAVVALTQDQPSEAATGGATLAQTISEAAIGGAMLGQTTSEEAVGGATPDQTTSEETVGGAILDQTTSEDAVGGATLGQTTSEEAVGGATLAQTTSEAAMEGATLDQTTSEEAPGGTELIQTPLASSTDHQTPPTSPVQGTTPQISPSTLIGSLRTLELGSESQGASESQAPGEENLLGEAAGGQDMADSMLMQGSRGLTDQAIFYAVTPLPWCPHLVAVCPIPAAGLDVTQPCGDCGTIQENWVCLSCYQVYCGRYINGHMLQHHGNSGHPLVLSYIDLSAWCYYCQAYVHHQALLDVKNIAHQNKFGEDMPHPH
# Sequence of human IkappaB Kinase alpha (IKKa), CHUK (gene 1147) (O15111 whole entry, looked up): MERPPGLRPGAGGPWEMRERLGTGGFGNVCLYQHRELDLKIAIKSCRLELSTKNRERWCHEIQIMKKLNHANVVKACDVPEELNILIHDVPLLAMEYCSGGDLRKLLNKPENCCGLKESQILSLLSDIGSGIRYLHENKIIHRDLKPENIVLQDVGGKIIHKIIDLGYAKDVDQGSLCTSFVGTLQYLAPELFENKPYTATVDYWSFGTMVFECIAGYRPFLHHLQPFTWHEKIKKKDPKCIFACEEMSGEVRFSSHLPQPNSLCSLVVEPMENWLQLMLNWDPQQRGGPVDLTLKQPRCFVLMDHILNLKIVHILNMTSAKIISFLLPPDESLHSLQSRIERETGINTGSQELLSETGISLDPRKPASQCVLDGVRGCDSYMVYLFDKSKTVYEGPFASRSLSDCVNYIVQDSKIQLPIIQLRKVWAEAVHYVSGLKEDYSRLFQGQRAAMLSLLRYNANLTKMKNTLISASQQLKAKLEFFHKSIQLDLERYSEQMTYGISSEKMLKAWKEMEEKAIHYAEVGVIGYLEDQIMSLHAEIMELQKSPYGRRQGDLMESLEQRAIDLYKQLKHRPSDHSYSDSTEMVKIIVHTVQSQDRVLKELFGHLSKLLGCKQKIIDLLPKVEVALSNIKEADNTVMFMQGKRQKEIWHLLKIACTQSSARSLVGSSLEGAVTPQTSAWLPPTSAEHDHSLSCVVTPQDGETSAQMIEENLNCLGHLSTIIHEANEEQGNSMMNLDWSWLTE
# Sequence of human Fibroblast Growth Factor Receptor 1 (FGFR1), FGFR1 (gene 2260) (P11362 whole entry, looked up): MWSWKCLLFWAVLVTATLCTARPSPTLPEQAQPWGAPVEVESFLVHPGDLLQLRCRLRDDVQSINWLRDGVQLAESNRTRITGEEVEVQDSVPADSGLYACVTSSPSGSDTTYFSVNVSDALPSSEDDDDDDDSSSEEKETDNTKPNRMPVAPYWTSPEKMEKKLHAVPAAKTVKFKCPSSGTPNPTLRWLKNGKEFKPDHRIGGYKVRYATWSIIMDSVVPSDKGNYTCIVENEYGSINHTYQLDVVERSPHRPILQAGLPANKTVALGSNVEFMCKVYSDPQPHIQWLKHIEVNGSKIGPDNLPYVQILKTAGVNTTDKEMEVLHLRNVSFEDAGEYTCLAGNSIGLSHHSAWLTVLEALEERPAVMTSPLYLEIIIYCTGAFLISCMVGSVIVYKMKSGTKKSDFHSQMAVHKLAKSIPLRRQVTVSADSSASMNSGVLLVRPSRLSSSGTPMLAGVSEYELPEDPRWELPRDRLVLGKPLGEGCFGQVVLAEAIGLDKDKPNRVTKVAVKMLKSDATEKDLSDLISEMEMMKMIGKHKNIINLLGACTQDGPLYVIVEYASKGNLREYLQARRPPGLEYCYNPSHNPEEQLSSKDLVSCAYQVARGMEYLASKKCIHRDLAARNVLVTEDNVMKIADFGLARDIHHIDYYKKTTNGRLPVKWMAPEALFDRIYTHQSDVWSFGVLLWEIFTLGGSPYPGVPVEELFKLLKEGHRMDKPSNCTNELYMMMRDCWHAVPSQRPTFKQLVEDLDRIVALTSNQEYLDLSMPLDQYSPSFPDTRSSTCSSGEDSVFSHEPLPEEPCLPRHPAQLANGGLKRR
# Sequence of human Esterase Plasma (ES), BCHE (gene 590) (P06276 whole entry, looked up): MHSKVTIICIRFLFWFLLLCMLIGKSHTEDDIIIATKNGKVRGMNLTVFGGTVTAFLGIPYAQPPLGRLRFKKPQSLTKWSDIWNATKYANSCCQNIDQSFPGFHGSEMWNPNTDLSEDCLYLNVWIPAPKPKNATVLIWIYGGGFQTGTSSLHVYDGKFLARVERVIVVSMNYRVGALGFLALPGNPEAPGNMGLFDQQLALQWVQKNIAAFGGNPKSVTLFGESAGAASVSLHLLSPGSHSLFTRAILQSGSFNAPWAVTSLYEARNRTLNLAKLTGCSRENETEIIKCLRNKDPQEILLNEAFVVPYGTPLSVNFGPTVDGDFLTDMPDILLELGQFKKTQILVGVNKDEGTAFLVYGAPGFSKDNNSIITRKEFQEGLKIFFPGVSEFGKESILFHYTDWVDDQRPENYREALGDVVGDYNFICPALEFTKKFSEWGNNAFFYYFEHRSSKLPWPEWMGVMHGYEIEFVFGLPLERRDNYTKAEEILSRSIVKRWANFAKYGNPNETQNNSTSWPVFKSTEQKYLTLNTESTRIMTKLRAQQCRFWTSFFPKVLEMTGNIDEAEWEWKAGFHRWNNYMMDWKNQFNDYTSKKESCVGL
# Sequence of Glycogen synthase kinase-3 beta (Homo sapiens) (P49841 whole entry, looked up): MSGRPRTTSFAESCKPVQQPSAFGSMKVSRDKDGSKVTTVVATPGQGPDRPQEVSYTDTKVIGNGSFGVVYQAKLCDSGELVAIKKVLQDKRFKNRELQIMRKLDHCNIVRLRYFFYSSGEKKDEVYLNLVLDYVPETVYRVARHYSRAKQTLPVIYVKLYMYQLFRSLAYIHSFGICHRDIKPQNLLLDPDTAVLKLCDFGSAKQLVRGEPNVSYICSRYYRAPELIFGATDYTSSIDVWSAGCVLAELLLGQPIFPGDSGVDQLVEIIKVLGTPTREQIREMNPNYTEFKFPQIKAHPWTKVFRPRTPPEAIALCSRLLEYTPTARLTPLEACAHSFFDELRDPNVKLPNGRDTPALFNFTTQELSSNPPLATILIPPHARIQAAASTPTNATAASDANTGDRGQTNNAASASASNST
compound,measurement,setting,value
COP(=S)(OC)Oc1nc(Cl)c(Cl)cc1Cl,outcome,[1],inactive
N#Cc1cc(Br)c(O)c(Br)c1,outcome,[2],inactive
CNC(=O)ON=CC(C)(C)SC,AC50,[1],11.1 µM (active)
COC(=O)C=C(C)OP(=O)(OC)OC,AC50,[1],13.4 µM (active)
O=C(Nc1ccccc1)Nc1ccnc(Cl)c1,outcome,[3],inactive
COc1nc(C)nc(NC(=O)NS(=O)(=O)c2ccccc2Cl)n1,outcome,[4],inactive
CCCCNC(=O)OCC#CI,outcome,[5],inactive
same,AC50,[6],17.5 µM (active) and 14.6 µM (active)
same,AC50,[7],25 µM (active)
same,outcome,[7],inactive
CC(C)(C)c1ccc(CSc2cnn(C(C)(C)C)c(=O)c2Cl)cc1,outcome,[8],inactive
CC1=C(C(=O)Nc2ccccc2)SCCO1,AC50,[1],23.6 µM (active)
CCCN(CCC)c1c([N+](=O)[O-])cc(S(N)(=O)=O)cc1[N+](=O)[O-],outcome,[9],inactive
same,outcome,[2],inactive
same,outcome,[5],inactive
same,outcome,[4],inactive
same,outcome,[10],inactive
CCCCOC(=O)c1ccccc1C(=O)OCCCC,AC50,[1],11 µM (active)
same,outcome,[1],inactive
CO/C=C(/C(=O)OC)c1ccccc1Oc1cc(Oc2ccccc2C#N)ncn1,AC50,[1],26.3 µM (active) and 26.4 µM (active) and 10 µM (active)
same,outcome,[5],inactive
same,outcome,[8],inactive
CCOC(=O)C(Cl)Cc1cc(-n2nc(C)n(C(F)F)c2=O)c(F)cc1Cl (stereo not drawn),outcome,[1],inactive
same,outcome,[5],inactive
COc1cnc(OC)n2nc(NS(=O)(=O)c3c(OCC(F)F)cccc3C(F)(F)F)nc12,outcome,[2],inactive
N#Cc1nn(-c2c(Cl)cc(C(F)(F)F)cc2Cl)c(N)c1S(=O)C(F)(F)F (stereo not drawn),outcome,[5],inactive
Cc1ccc(-c2c(Cl)nc(C#N)n2S(=O)(=O)N(C)C)cc1,outcome,[2],inactive
same,AC50,[4],18.2 µM (active)
CNC(=S)S,outcome,[4],inactive
same,outcome,[8],inactive
CS/C(C)=N/OC(=O)N(C)SN(C)C(=O)O/N=C(\C)SC,AC50,[1],3.07 µM (active)
same,outcome,[7],inactive
COP(N)(=O)SC (stereo not drawn),outcome,[9],inactive

# — PubChem BioAssay (EPA / NIEHS)
